Compound activity: PubChem BioAssay, National Center for Advancing Translational Sciences (NCATS)
Shown are actives, neighbours in structure and some others; about 21% of the full set was active somewhere.
Sm TGR block: S. mansoni TGR enzyme inhibition. Q962Y6. actives 3% (n = 360,000). purified TGR, DTNB reduction, TNB absorbance 405 nm. AID 485364. Potency, µM (highest dose often 114 µM), inactives show top-dose activity change, negative = inhibition, actives largely listed as inhibitors; also: potency is read from the fitted curve at half-maximal effect; % is scaled to controls: 0 for no effect and ±100 for the full control effect; nearly all actives have a fitted effect of over 60% in size
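TGR 20 nM + NADPH 100 uM (dispensed conc.), cpd preinc 15 min RT; start with NADPH (500 uM addition) then DTNB (15 mM addition). Kinetic TNB absorbance, 405 nm filter. Four-parameter Hill fit across titration.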
Pf growth 48h: P. falciparum growth inhibition at 48 hours (one generation). P. falciparum luciferase growth in erythrocytes, 48 h. actives 5.9% (n = 310,000). Potency, µM (highest dose often 28.7 µM), inactives show top-dose activity change, negative = inhibition, hits mostly inhibitors; also: potency is read from the fitted curve at half-maximal effect; % is scaled to controls: 0 for no effect and ±100 for the full control effect
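Firefly luciferase activity from engineered P. falciparum reports growth; inhibitors lower the luminescent signal. Cultures contained 2% hematocrit erythrocytes at 0.1% final parasitemia.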
Cycloheximide cs: counter-screen for Shiga toxin inhibitors: cycloheximide protein synthesis inhibition. cell reporter, cycloheximide protein synthesis inhibition counterscreen. max response, %. actives 12% (n = 300,000). AID 2314; in the data active = max response mostly above about 13%, no sharp cut-off; inactive = mostly below about 14%; also: read at 38.3 µM for the half of the compounds with a filed dose; 0% is about no effect
Pf growth 96h: P. falciparum growth inhibition at 96 hours; P. falciparum luciferase reporter growth, 96 h; Potency, µM (top dose mostly 28.7 µM), for the others: at the top dose activity change, negative = inhibition, most hits filed as inhibitors; actives 6.9% (n = 320,000); also: potency is read from the fitted curve at half-maximal effect; % is scaled to controls: 0 for no effect and ±100 for the full control effect
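Luminescence readout: decreased luciferase signal marks inhibited growth of reporter-expressing P. falciparum in infected red cells (2% hematocrit, 0.05% parasitemia final), exposed to compound two generations (96 h, 37 C, 5% CO2).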
NS1 inh: blocks influenza NS1 protein function | actives 0.4% (n = 270,000) | AID 2326 | Potency, µM (series often up to 46.1 µM), inactives show at the top dose activity, positive = more growth; calls by dose curve; also: potency is read from the fitted curve at half-maximal effect; actives are rising curves; nearly all actives have a fitted effect of over 50% in size
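Read-out: OD600 growth recovery of NS1-expressing budding yeast. Cells grown overnight at 30C in -URA glucose medium, washed, resuspended and diluted 1:100 in 2% galactose assay medium, pH 6.0. Same strain lacking NS1 served as positive control.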
Shiga toxin inh: inhibitors of Shiga toxin in Vero cells | Vero cells, Shiga toxin protein synthesis inhibition reporter | inhibition, % at 38.7 µM | AID 2315 | actives 9.2% (n = 290,000); in the data active = inhibition mostly above about 28%, no sharp cut-off; inactive = mostly below about 43%; also: 0% is about no effect
* hit, by the source's call; ? = inconclusive; . = no result given. Unless noted, calls follow the shape of the dose curve; as a rule, active = well fitted curve in the direction sought with a large enough effect; inconclusive = small, poorly fitted or top-dose-only effect, or another doubt; inactive = no such curve, though single readings can be large; an effect the other way counts as inactive or inconclusive.

SMILES | Sm TGR block | Pf growth 48h | Cycloheximide cs | Pf growth 96h | NS1 inh | Shiga toxin inh
COC(=O)c1ccccc1NC(=O)CCCS(=O)(=O)c1nc(-c2ccccc2OC)cc(C(F)(F)F)n1 | -17% | . | . | . | . | .
CCc1ccc(NC(=O)C2CCCN2c2nn3c(=O)cc(C)nc3s2)cc1 (stereo unspecified) | -12% | -3% | -2 | 13µM* | 23% | -5
COc1ccc(-c2nc3ccccc3o2)cc1NC(=O)c1ccc(-c2cccc(Cl)c2C)o1 | 1% | . | . | . | . | .
CC(C)(C)c1ccc(C(=O)NCC(c2cccnc2)N2CCc3ccccc3C2)cc1 (stereo unspecified) | -12% | . | . | . | . | .
Cc1ccc(SCC(=O)Nc2ccccc2N2CCOCC2)cc1 | 4% | -12% | 4 | ? | -39% | 4
COc1ccc(NC(=O)Cn2cc(C(=O)c3ccc(C)c(C)c3)c(=O)c3cc(OC)ccc32)cc1 | 1% | . | . | . | . | .
Cc1ccc(S(=O)(=O)N2CCCCC2)cc1C(=O)OC(C)C(=O)NC1CCCCC1C (stereo unspecified) | 3% | ? | . | 13µM* | . | .
Cc1ccc(SCC(=O)NCc2cccnc2)cc1 | -2% | . | 2 | -7% | -54% | -1
Cc1ccc(NC(=O)N/C=C/c2ccc(Cl)cc2)cc1 | 31% | 2% | 55 | ? | 21% | 29
Cc1nc(Cl)cc(N/N=C/c2ccc(O)cc2)n1 | 1% | 11% | 19* | -20% | -14% | 49*
CCCCCCSc1cccc(-c2nc3ccc(C)cn3c2NC2CCCCC2)c1 | -6% | 9.3µM* | . | 5.2µM* | . | .
Cc1cc(C(=O)Nc2ccc(N3CCCCC3)cc2)no1 | -5% | 75% | 16* | ? | -7% | 39
CSc1ccc(/C=C(/NC(=O)c2ccc(C)cc2)C(=O)Nc2cccc(F)c2)cc1 | -27% | 17% | 11 | 63% | 9% | -12
COc1ccc(NC(=O)CN(C)C(=O)c2cn(-c3ccccc3)nc2-c2ccc(Cl)cc2)cc1 | -3% | 10µM* | . | ? | . | .
COC(=O)c1sccc1-n1cccc1C(=O)C(=O)Nc1ccc(F)cc1 | . | -12% | 11 | -5% | -2% | 1
CCOCCCn1c(SCC(=O)Nc2ccccc2OC)nc2c(oc3ccccc32)c1=O | 10% | . | . | . | . | .
Cc1cc(=O)[nH]c(N/N=C/c2ccc(Cl)c([N+](=O)[O-])c2)n1 | -23% | 2.3µM* | 1 | ? | 7% | -6
COc1ccccc1C(=O)Nc1ccc2c(c1)OCO2 | -31% | . | 43* | 157% | -47% | 61*
O=C(c1cccs1)N1CCCC(c2nc3c(nnn3Cc3ccccc3Cl)c(=O)[nH]2)C1 (stereo unspecified) | -6% | -29% | -7 | -27% | 1% | -14
CCc1ccc(C(=O)C[n+]2cccc3cc(OC)ccc32)cc1 | 2% | ? | 2 | 0% | 4% | -5
CCCCS/C(=C(/C#N)C(N)=O)c1cc2c([nH]1)CCCC2 | 10µM* | 2.9µM* | 7 | . | -84% | -15
CCOC(=O)c1sc(=S)n(-c2ccc(OC)cc2)c1N | -3% | ? | 8 | ? | 4% | 7
O=C(Cn1ncc2c([nH]c3ccccc32)c1=O)N1CCOCC1 | 0% | 1% | 0 | ? | -2% | 6
COc1ccc(S(=O)(=O)NCc2cccnc2)cc1NC(=O)c1ccccc1 | -1% | 2% | -5 | -23% | 9% | -5
O=C(Nc1ccccc1N1CCN(C(=O)c2ccc(Cl)cc2)CC1)c1ccc([N+](=O)[O-])o1 | -24% | 6.6µM* | 10 | -16% | -34% | 4
SMILES | Sm TGR block | Pf growth 48h | Cycloheximide cs | Pf growth 96h | NS1 inh | Shiga toxin inh
CCOC(=O)c1ccc(CSc2nnc(-c3ccncc3)n2N)cc1 | 4% | -25% | 41* | 23% | 1% | 77
O=C(CNC(=O)c1ccco1)N/N=C/c1c[nH]c2ccccc12 | 1% | ? | 6 | 99% | . | -4
Cc1cc(OCC(=O)N2CCC(C(=O)O)CC2)c2c(C)cc(=O)oc2c1 | 7% | 4% | -1 | 49% | 1% | 7
CCOc1ccc(-c2n[nH]c(C(=O)NN)c2C)cc1 | -7% | 92% | 32* | 41% | ? | 95*
Cc1n(C)c2cc(Cl)ccc2[n+]1Cc1ccccc1 | -5% | 2.9µM* | -2 | 22% | . | -20
COc1cccc(-c2nc3c(c(C)nn3-c3ccccc3)c3cc(OC)c(OC)cc23)c1 | -4% | . | . | . | . | .
O=C(O)/C=C/C(=O)Nc1ccc(O)cc1 | ? | 41% | 12 | 10µM* | -1% | 2
CN1CCN(c2ccc(NC(=O)c3ccc(-c4ccc(Cl)cc4)o3)cc2)CC1 | 1% | 2.9µM* | 8 | ? | -2% | 39
COc1cccc(N2CC(NC(=O)/C=C\c3ccc4c(c3)OCO4)CC2=O)c1 (stereo unspecified) | 14% | . | . | . | . | .
CN(CC(=O)NCc1ccc(F)cc1)S(=O)(=O)c1ccc(Br)s1 | 0% | -10% | 23 | -23% | 13% | 27
Cc1cccc(S(=O)(=O)N2CCN(Cc3ccc4c(c3)OCO4)CC2)c1 | 2% | 16% | -3 | 0.74µM* | 7% | -9
COc1cc(C(=O)NCCCN2CCCC2=O)cc(Br)c1OCc1ccccc1 | -15% | 9.3µM* | . | ? | . | .
CCc1ccc(N(CC(=O)NC2CC2)S(=O)(=O)c2ccc(C)cc2)cc1 | 40µM* | 2% | -3 | 19% | 9% | -11
CN(c1ccccc1)P(=O)(N(C)c1ccccc1)N(C)c1ccccc1 | -1% | ? | -4 | ? | . | 5
COC(=O)C(=Cc1ccc(-c2ccsc2C(=O)OC)o1)C(=O)OC | -1% | -9% | 38* | -15% | -1% | 45*
COC(=O)c1c(C)[nH]c(C(=O)NCc2ccco2)c1C | -5% | 323% | 20 | 59% | . | 23
Cc1sc(NC(=O)c2ccccc2F)c(CN2CCCCC2)c1C | -8% | 34% | 50* | ? | -17% | 127*
Cc1ccc(CNC(=O)CCC2CCCN(Cc3cccc4cccnc34)C2)o1 (stereo unspecified) | ? | 22% | 5 | ? | 8% | -6
CO[C@H]1/C=C/O[C@@]2(C)Oc3c(C)c(O)c4c(O)c(c(/C=N\N5CCN(C6CCCC6)CC5)c(O)c4c3C2=O)NC(=O)/C(C)=C\C=C\[C@H](C)[C@H](O)[C@@H](C)[C@@H](O)[C@@H](C)[C@H](OC(C)=O)[C@@H]1C | . | -98% | . | -7% | . | .
O=C(O)c1cc(=O)c2cccc(O)c2[nH]1 | . | . | 3 | . | . | -2
C=CCn1c(C)csc1=Nc1ccc(C(C)=O)cc1 | -22% | 84% | 34* | 192% | 1% | 111*
CC(=O)Nc1cc(NC(C)=O)cc(C(=O)OCC(=O)Nc2ccc(S(=O)(=O)NC3=NCCCCC3)cc2)c1 | -6% | 6% | -4 | 12% | -11% | -6
COC(=O)c1ccc2nc(NC(=O)C(C)C)sc2c1 | 20% | 193% | 52* | 204% | . | 98*
COCCN1C(=O)c2oc3ccc(C)cc3c(=O)c2C12C(=O)N(C)c1ccccc12 (stereo unspecified) | -1% | . | . | . | . | .
CCOC(=O)N/N=C(\C)c1cccs1 | -1% | 34% | 35* | ? | . | 96*
CN1CCN(C(c2ccccc2)c2ccc(Cl)cc2)CC1 (stereo unspecified) | -2% | ? | . | ? | . | .
CCN(CC)c1ccc(/C=N/NC(=O)c2cnccn2)cc1 | -3% | 310% | 42* | ? | . | 108*
